# Test results: ChEMBL document CHEMBL5606458, “ASAP - ZIKV NS2B-NS3 protease fluorescence single point” (2024)
# Out of some 2,700 compounds screened, about 160 (5.9%) showed an effect of 50% or more. The full list was thinned out, with strong results kept by preference.
# Target: Nonstructural protein 3 (Zika virus) (UniProt A0A024AXB9)
# [1] = PRVABC59, Concentration 50.0 uM, Number of replicates 1.0
# [2] = PRVABC59, Concentration 15.0 uM, Number of replicates 1.0
# Nonstructural protein 3 (Zika virus), sequence (A0A024AXB9 as listed by the source): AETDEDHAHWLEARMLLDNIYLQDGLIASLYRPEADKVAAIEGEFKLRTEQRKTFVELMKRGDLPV
structure (smiles),measurement,setting,value
COc1cc(NC(=O)C2CCN(c3ccc(C=O)cc3)CC2)cc(OC)c1,inhibition,[1],28%
O=Cc1ccc(N2CCC(C(=O)Nc3ccc(Cl)c(Cl)c3)CC2)cc1,inhibition,[1],22.8%
O=Cc1ccc(N2CCC(C(=O)Nc3cc(Cl)cc([N+](=O)[O-])c3O)CC2)cc1,inhibition,[1],93.4%
O=Cc1ccc(N2CCC(C(=O)Nc3c(Cl)cc(Cl)cc3Br)CC2)cc1,inhibition,[1],22.3%
O=Cc1ccc(N2CCC(C(=O)Nc3cc(Cl)cc(Cl)c3O)CC2)cc1,inhibition,[1],92.4%
O=Cc1ccc(N2CCC(C(=O)Nc3ccc(O)cc3[N+](=O)[O-])CC2)cc1,inhibition,[1],38.4%
O=Cc1ccc(N2CCC(C(=O)Nc3ccc([N+](=O)[O-])cc3Cl)CC2)cc1,inhibition,[1],39.8%
O=Cc1ccc(N2CCC(C(=O)Nc3cc(Cl)c(F)c(Cl)c3)CC2)cc1,inhibition,[1],20.1%
O=Cc1ccc(N2CCC(C(=O)Nc3cc(Cl)c(O)c(Cl)c3)CC2)cc1,inhibition,[1],98.7%
O=Cc1ccc(N2CCC(C(=O)Nc3cc(Cl)ccc3Br)CC2)cc1,inhibition,[1],19.5%
Cc1cc(-c2nn(C)cc2NC(=O)c2ccccc2C(F)(F)F)[nH]n1,inhibition,"PRVABC59, Concentration 49.5 uM, Number of replicates 2.0, Standard deviation 1.8946804704330402 %",-3.15%
same,inhibition,"PRVABC59, Concentration 99.01 uM, Number of replicates 2.0, Standard deviation 0.666066751064398 %",-1.39%
same,inhibition,"PRVABC59, Concentration 198.0 uM, Number of replicates 2.0, Standard deviation 1.3743584908968294 %",2.3%
O=C(Nc1cnc(Br)c(Cl)n1)c1cc(Cl)ccc1NS(=O)(=O)c1ccc(Oc2ccccc2Cl)cc1,inhibition,[2],20.6%
O=Cc1ccc(N2CCC(C(=O)NCCc3ccc(C(F)(F)F)cc3)CC2)cc1,inhibition,[1],25.7%
CCOC(=O)c1cc(Cn2cc(C3CCNCC3)c(C)n2)on1,inhibition,"PRVABC59, Concentration 49.5 uM, Number of replicates 2.0, Standard deviation 3.597880558823145 %",-0.431%
same,inhibition,"PRVABC59, Concentration 99.01 uM, Number of replicates 2.0, Standard deviation 3.9852172616025077 %",-1.41%
same,inhibition,"PRVABC59, Concentration 198.0 uM, Number of replicates 2.0, Standard deviation 1.6156285466659275 %",-2.54%
CC1(C)[C@H]2CC[C@]1(C)[C@H](NC(=O)C1CCN(c3ccc(C=O)cc3)CC1)C2,inhibition,[1],-4.03%
O=Cc1ccc(N2CCC(C(=O)Nc3cccc(Cl)c3Br)CC2)cc1,inhibition,[1],21%
c1cnc(N2CCOCC2)c(CN2CC[C@H](c3c[nH]c4ccccc34)C2)c1,inhibition,"PRVABC59, Concentration 49.5 uM, Number of replicates 2.0, Standard deviation 0.5816150455075427 %",4.93%
same,inhibition,"PRVABC59, Concentration 99.01 uM, Number of replicates 2.0, Standard deviation 1.6761828626765602 %",10.2%
same,inhibition,"PRVABC59, Concentration 198.0 uM, Number of replicates 2.0, Standard deviation 1.4600963075359947 %",18.9%
Nc1ccc(Cl)c2cccnc12,inhibition,"PRVABC59, Concentration 99.9 uM, Number of replicates 2.0, Standard deviation 7.433905478836123 %",-9.18%
Nc1cccc2c(Cl)ccnc12,inhibition,"PRVABC59, Concentration 49.95 uM, Number of replicates 2.0, Standard deviation 13.26082141913299 %",25%
same,inhibition,"PRVABC59, Concentration 99.9 uM, Number of replicates 2.0, Standard deviation 5.807935528538471 %",61.3%
Nc1ccc(Cl)c2ncccc12,inhibition,"PRVABC59, Concentration 49.95 uM, Number of replicates 2.0, Standard deviation 10.856665376334321 %",2.86%
same,inhibition,"PRVABC59, Concentration 99.9 uM, Number of replicates 2.0, Standard deviation 9.901328830284072 %",10.8%
Cc1ccc(CN(C(=O)C2CCN(c3ccc(C=O)cc3)CC2)C2CC2)s1,inhibition,[1],27.6%
CC(=O)N[C@@H](CCCCN)C(=O)Nc1cccc2c(Cl)cc(C)nc12,inhibition,"PRVABC59, Concentration 49.95 uM, Number of replicates 2.0, Standard deviation 3.802363243631691 %",19.9%
same,inhibition,"PRVABC59, Concentration 99.9 uM, Number of replicates 2.0, Standard deviation 2.8723353743500515 %",37.2%
Cc1cc(CO)c2cccc(Cc3cccc(NC(=O)c4nc(N)n[nH]4)c3)c2n1,inhibition,"PRVABC59, Concentration 49.95 uM, Number of replicates 2.0, Standard deviation 3.2981012364268594 %",-0.767%
same,inhibition,"PRVABC59, Concentration 99.9 uM, Number of replicates 2.0, Standard deviation 3.2421151330326254 %",4.54%
Cc1cc(CO)c2cccc(NC(=O)Cc3cccc(CN)c3)c2n1,inhibition,"PRVABC59, Concentration 49.95 uM, Number of replicates 2.0, Standard deviation 2.002239649301327 %",8.36%
same,inhibition,"PRVABC59, Concentration 99.9 uM, Number of replicates 2.0, Standard deviation 0.9082841415474754 %",22.1%
Cc1cc(CO)c2cccc(NC(=O)c3nc(N)n[nH]3)c2n1,inhibition,"PRVABC59, Concentration 49.95 uM, Number of replicates 2.0, Standard deviation 1.6810779662500097 %",28.9%
same,inhibition,"PRVABC59, Concentration 99.9 uM, Number of replicates 2.0, Standard deviation 2.6897269039186593 %",60.8%
Cc1cc(CO)c2cccc(NC(=O)CCN)c2n1,inhibition,"PRVABC59, Concentration 49.95 uM, Number of replicates 2.0, Standard deviation 0.34164167967973086 %",58.9%
same,inhibition,"PRVABC59, Concentration 99.9 uM, Number of replicates 2.0, Standard deviation 0.25939261057290325 %",94.2%
Cc1cc(Cl)c2cccc(NC(=O)CCN)c2n1,inhibition,"PRVABC59, Concentration 49.95 uM, Number of replicates 2.0, Standard deviation 0.2024559271573544 %",95.1%
same,inhibition,"PRVABC59, Concentration 99.9 uM, Number of replicates 2.0, Standard deviation 0.15816464699422608 %",91.2%
CC(=O)N[C@@H](CCCN)C(=O)Nc1cccc2c(Cl)cc(C)nc12,inhibition,"PRVABC59, Concentration 99.9 uM, Number of replicates 2.0, Standard deviation 3.96053156793845 %",2.63%
Cc1cc(CO)c2cccc(NC(=O)[C@@H](N)CCN)c2n1,inhibition,"PRVABC59, Concentration 49.95 uM, Number of replicates 2.0, Standard deviation 10.156724992387474 %",7.81%
same,inhibition,"PRVABC59, Concentration 99.9 uM, Number of replicates 2.0, Standard deviation 27.740304464442595 %",6.58%
Cc1cc(CO)c2cccc(Cc3ccccc3NC(=O)c3nc(N)n[nH]3)c2n1,inhibition,"PRVABC59, Concentration 49.95 uM, Number of replicates 2.0, Standard deviation 1.1858913556413317 %",-1.17%
same,inhibition,"PRVABC59, Concentration 99.9 uM, Number of replicates 2.0, Standard deviation 1.6592298829189325 %",2.56%
O=C(Nc1c(Cl)cncc1Cl)c1cc(Cl)ccc1NS(=O)(=O)c1ccc(Oc2ccccc2Cl)cc1,inhibition,[2],22%
O=Cc1ccc(N2CCC(C(=O)NC[C@@H](c3ccc(Cl)cc3)N3CCCC3)CC2)cc1,inhibition,[1],18.7%
O=Cc1ccc(N2CCC(C(=O)Nc3nc4cc(Cl)ccc4s3)CC2)cc1,inhibition,[1],22.7%
CN1CCN(c2ccccc2NC(=O)C2CCN(c3ccc(C=O)cc3)CC2)CC1,inhibition,[1],22.1%
N[C@@H]1CCCC[C@H]1C(=O)Nc1cccc2cccnc12,inhibition,"PRVABC59, Concentration 99.9 uM, Number of replicates 2.0, Standard deviation 1.8980185851288 %",-8.2%
O=C(Nc1cccc2cccnc12)C1CCNCC1,inhibition,"PRVABC59, Concentration 49.95 uM, Number of replicates 2.0, Standard deviation 0.5440976068370852 %",42.6%
same,inhibition,"PRVABC59, Concentration 99.9 uM, Number of replicates 2.0, Standard deviation 0.5440976068370852 %",92%
CC(=O)N[C@@H](CCCN)C(=O)Nc1cccc2cccnc12,inhibition,"PRVABC59, Concentration 49.95 uM, Number of replicates 2.0, Standard deviation 1.6196420224622259 %",19.2%
same,inhibition,"PRVABC59, Concentration 99.9 uM, Number of replicates 2.0, Standard deviation 2.0688397621434533 %",38.7%
O=C(c1cc(Cl)ccc1NS(=O)(=O)c1ccc(Oc2ccccc2Cl)cc1)N1CCC(O)(c2ccc(Cl)cc2)CC1,inhibition,[2],26.1%
C[C@@H](NC(=O)c1cc(Cl)ccc1NS(=O)(=O)c1ccc(Oc2ccccc2Cl)cc1)c1cccc(Br)c1,inhibition,[2],35.8%
O=C(NCC(c1ccccc1)c1ccccc1)c1cc(Cl)ccc1NS(=O)(=O)c1ccc(Oc2ccccc2Cl)cc1,inhibition,[2],12.2%
O=C(N[C@H](CO)Cc1ccc(Cl)cc1)c1cc(Cl)ccc1NS(=O)(=O)c1ccc(Oc2ccccc2Cl)cc1,inhibition,[2],50.2%
O=C(N[C@@H](CO)Cc1ccccc1)c1cc(Cl)ccc1NS(=O)(=O)c1ccc(Oc2ccccc2Cl)cc1,inhibition,[2],33.2%
O=C(N[C@H](CO)CC1CCCCC1)c1cc(Cl)ccc1NS(=O)(=O)c1ccc(Oc2ccccc2Cl)cc1,inhibition,[2],40.7%
O=C(NC(c1ccccc1)c1ccccc1)c1cc(Cl)ccc1NS(=O)(=O)c1ccc(Oc2ccccc2Cl)cc1,inhibition,[2],55%
O=C(N[C@@H](Cc1ccccc1)c1ccccc1)c1cc(Cl)ccc1NS(=O)(=O)c1ccc(Oc2ccccc2Cl)cc1,inhibition,[2],28.3%
O=C(N[C@H](c1ccccc1)c1ccco1)c1cc(Cl)ccc1NS(=O)(=O)c1ccc(Oc2ccccc2Cl)cc1,inhibition,[2],53.4%
O=C(N[C@@H](c1ccccc1)c1ccc(Br)cc1)c1cc(Cl)ccc1NS(=O)(=O)c1ccc(Oc2ccccc2Cl)cc1,inhibition,[2],8.89%
Cc1ccc2ccccc2c1NC(=O)c1cc(Cl)ccc1NS(=O)(=O)c1ccc(Oc2ccccc2Cl)cc1,inhibition,[2],26.4%
O=Cc1ccc(N2CCC(C(=O)N3CCC(Oc4ncccn4)CC3)CC2)cc1,inhibition,[1],25.2%
O=Cc1ccc(N2CCC(C(=O)Nc3cc(Cl)nc(Cl)n3)CC2)cc1,inhibition,[1],17.4%
O=C(O)c1cccc(NC(=O)c2cccc(Br)c2)c1,inhibition,"PRVABC59, Concentration 49.5 uM, Number of replicates 2.0, Standard deviation 2.5009940749301487 %",-0.982%
same,inhibition,"PRVABC59, Concentration 99.01 uM, Number of replicates 2.0, Standard deviation 3.0157213975013266 %",0.926%
same,inhibition,"PRVABC59, Concentration 198.0 uM, Number of replicates 2.0, Standard deviation 3.887437163113113 %",4.65%
CC(C)(CNC(=O)c1cc(Cl)ccc1NS(=O)(=O)c1ccc(Oc2ccccc2Cl)cc1)c1cccc(Cl)c1,inhibition,[2],47.6%
